Some test systems named below: HCT-15 colon; HT29 colon; SNB-75 CNS; SNB-19 CNS; U251 CNS; PC-3 prostate; SK-MEL-5 melanoma; UACC-62 melanoma; LOX IMVI melanoma; SK-MEL-28 melanoma; EKVX NSCLC; SN12C renal; UO-31 renal; TK-10 renal; ACHN renal; CAKI-1 renal; A498 renal; CCRF-CEM leukemia; SK-MEL-2 melanoma; MOLT-4 leukemia.
Assay in all cases: NCI-60 one-dose screen, 48 h (100 = growth as untreated, 0 = no growth, -100 = all killed)
Conditions in all cases: 10 µM

The panel holds about 83,000 compounds, 20% with a hit somewhere; the sample as a whole holds those more often.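 Results are percent growth after 48 hours of single-concentration exposure. 100 means growth as in untreated cells, lower positive values show inhibition; negative values down to -100 show cell death.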 Values without a mark were called inactive. Activity calls are given as the source filed them. Rule for the calls: active = growth percent below 10; inactive = the rest.

As to `C#Cc1ccc(S(=O)(=O)Nc2cccc(-c3csc(NC(C)=O)n3)c2)cc1`, the growth is 67.1% in the assay with HCT-15 colon; 71.4% with HT29 colon; 60.4% with SNB-75 CNS; 83.6% in the assay with SNB-19 CNS; 81.8% in the assay with U251 CNS; 62.3% with PC-3 prostate. In addition, the growth with SK-MEL-5 melanoma is 43.2%; with UACC-62 melanoma, 48.7%; in the assay on LOX IMVI melanoma, 54.6%; with SK-MEL-28 melanoma, 89.4%; in the assay on EKVX NSCLC, 57.9%; in the assay on SN12C renal it was 79%. Besides, the growth with UO-31 renal is -81.1% (active); with TK-10 renal, 81.7%; in the assay with ACHN renal it was 82.6%; in the assay with CAKI-1 renal, 65.3%; with A498 renal, 96%; in the assay on CCRF-CEM leukemia it was 49.5%.
Take `COc1ccc(/C=N/N=C(\C)c2ccc3c(c2)Nc2ccccc2S3)cc1O`: the growth in the assay with HCT-15 colon is 29.8%; with HT29 colon, 85.3%; in the assay with SNB-75 CNS it was 66%; in the assay on SNB-19 CNS, 63.7%; in the assay on U251 CNS, 64.5%; in the assay with PC-3 prostate, 45.4%. The growth is -23.5% (active) in the assay with SK-MEL-5 melanoma; 58.9% in the assay with UACC-62 melanoma; 21% with LOX IMVI melanoma; 48.5% with SK-MEL-2 melanoma; 40.4% in the assay on EKVX NSCLC; 70.1% in the assay on SN12C renal. Moreover, the growth with UO-31 renal was 47%; with TK-10 renal, 70.6%; with ACHN renal it was 43.3%; in the assay on CAKI-1 renal, 55.1%; in the assay with A498 renal, 75.5%; in the assay with CCRF-CEM leukemia, 33.9%. In addition, the growth in the assay on MOLT-4 leukemia is 13.6%.
For `CCCCCc1ccc(S(=O)(=O)Nc2cc(-c3csc(N(C)C(C)=O)n3)ccc2N2CCN(C)CC2)cc1`, the growth is 1.4% (active) in the assay with HCT-15 colon; 15.2% with HT29 colon; 40% with SNB-75 CNS; 41% with SNB-19 CNS; 19.6% in the assay with U251 CNS; 37% in the assay with PC-3 prostate. Moreover, the growth in the assay with SK-MEL-5 melanoma is -6.97% (active); with UACC-62 melanoma it was -62.2% (active); in the assay with LOX IMVI melanoma it was -71.1% (active); in the assay with SK-MEL-28 melanoma, 11.8%; in the assay on EKVX NSCLC, 65.4%; in the assay with SN12C renal it was 14.1%. For the same compound, the growth with UO-31 renal was 33.1%; with TK-10 renal, 47.3%; in the assay with ACHN renal, 13.7%; with CAKI-1 renal, 38.9%; in the assay on A498 renal, 104%; in the assay on CCRF-CEM leukemia, -27.5% (active).
Turning to `N#Cc1c(NC(=O)c2ccc(C(F)(F)F)c(Cl)c2)sc2c1CCC(=O)C2`, the growth was -62.3% (active) in the assay on HCT-15 colon; -25.8% (active) with HT29 colon; -37.7% (active) with SNB-75 CNS; -55.3% (active) in the assay on SNB-19 CNS; -84.7% (active) in the assay with U251 CNS; -10.2% (active) in the assay on PC-3 prostate. Further, the growth in the assay with SK-MEL-5 melanoma was -98.8% (active); in the assay with UACC-62 melanoma it was -78.9% (active); in the assay with LOX IMVI melanoma, -52.6% (active); with SK-MEL-28 melanoma it was -83.4% (active); in the assay on SK-MEL-2 melanoma, -9.04% (active); with EKVX NSCLC, -79.9% (active). In addition, the growth in the assay with TK-10 renal is 16%; with ACHN renal, -96.5% (active); with CAKI-1 renal it was -72% (active); in the assay on A498 renal it was 74.1%; with CCRF-CEM leukemia, 5.53% (active); in the assay on MOLT-4 leukemia, -6.19% (active).
As to `Nc1nc(Nc2ccc(Cl)cc2)nn1Cc1cccc(Br)c1`, the growth was 29.9% in the assay with HCT-15 colon; 54.1% with HT29 colon; 69.9% in the assay with SNB-75 CNS; 57.2% in the assay on SNB-19 CNS; 58.6% in the assay with U251 CNS; 22.9% in the assay on PC-3 prostate. Besides, the growth with SK-MEL-5 melanoma is 47.4%; with UACC-62 melanoma, 29.9%; in the assay on LOX IMVI melanoma, 13.7%; in the assay with SK-MEL-28 melanoma, 44.8%; in the assay on EKVX NSCLC, 22.3%; with SN12C renal it was 41.1%. Further, the growth in the assay on UO-31 renal was 18.2%; with TK-10 renal, 61.1%; in the assay with ACHN renal, 22.8%; in the assay on CAKI-1 renal, 26.9%; in the assay on A498 renal it was -1.15% (active); in the assay with CCRF-CEM leukemia, 34.3%. The growth with MOLT-4 leukemia was 20.1%.
Take `COc1cc2c(cc1OC)CN(CCCCOc1cc(O)c3c(=O)cc(-c4ccccc4)oc3c1)CC2`: the growth in the assay on HCT-15 colon is 21.4%; in the assay on HT29 colon, -6.93% (active); with SNB-75 CNS, 98.9%; in the assay with SNB-19 CNS, 78.3%; with U251 CNS it was 49.8%; with PC-3 prostate it was 63.1%. In addition, the growth in the assay with SK-MEL-5 melanoma is 17.1%; in the assay with UACC-62 melanoma it was 40.4%; with LOX IMVI melanoma, -66.1% (active); with SK-MEL-28 melanoma, -8.78% (active); with SK-MEL-2 melanoma, 66.6%; in the assay with EKVX NSCLC, 76.6%. The growth is 51% in the assay with UO-31 renal; 66.8% in the assay on ACHN renal; 127% with A498 renal; 32.2% in the assay with CCRF-CEM leukemia; 20.2% in the assay with MOLT-4 leukemia.
Take `COc1cc(/C=C/C(=O)c2ccc(NC(=O)CN3C(=O)NC(C)(c4ccccc4)C3=O)cc2)cc(OC)c1OC` (configuration not stated): the growth in the assay on HCT-15 colon is 11.8%; in the assay on HT29 colon, -2.37% (active); in the assay on SNB-75 CNS, 83.8%; in the assay with SNB-19 CNS, 42.6%; in the assay on U251 CNS it was -15.7% (active); in the assay on PC-3 prostate, 31.9%. Also, the growth in the assay with SK-MEL-5 melanoma was 44.7%; in the assay on UACC-62 melanoma it was 41.6%; in the assay with LOX IMVI melanoma it was -46.1% (active); with SK-MEL-28 melanoma, 49.8%; with EKVX NSCLC, 73.2%; in the assay with SN12C renal, 10.7%. For the same compound, the growth with UO-31 renal was 73.9%; in the assay with TK-10 renal, 98.6%; in the assay with ACHN renal, 56%; with A498 renal, 132%; with CCRF-CEM leukemia it was 7.14% (active); in the assay with MOLT-4 leukemia, 1.84% (active).

For the origin of these results see PubChem BioAssay (NCI).
